High-throughput results: PubChem, National Center for Advancing Translational Sciences (NCATS)
Rows were chosen to be rich in hits. Some 13% of all compounds tested hit in one or more screens of this group.
Lassa entry inh: qHTS for Inhibitors of binding or entry into cells for Lassa Virus; Lassa virus pseudotype entry inhibition, cell reporter; Potency, µM (titrated, usually from 37.9 µM), for the others: at the highest dose activity change, negative = inhibition, most hits filed as inhibitors; hit rate 1.2% among 300,000; calls by dose curve; tested in HEK293 cells; also: potency is read from the fitted curve at half-maximal effect; % is scaled to controls: 0 for no effect and ±100 for the full control effect; nearly all actives have a fitted effect of over 50% in size
HCV inh: qHTS Assay for Inhibitors of Hepatitis C Virus (HCV); Huh7.5.1 HCVcc-Cre infection, luciferase reporter, 44 h; hit rate 3.4% among 340,000; AID 651820, 2012; Potency, µM (highest dose often 41.8 µM), for the others: top-dose activity change, negative = inhibition, usual class: inhibitors; active = well fitted inhibition curve with a large enough effect; inconclusive = small, poorly fitted or top-dose-only effect, or another doubt; inactive = no such curve, though single readings can be large or run the other way; also: potency is read from the fitted curve at half-maximal effect; % is scaled to controls: 0 for no effect and ±100 for the full control effect
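Infectious HCVcc-Cre (~0.5 moi) was added to cells just after compound, with cells seeded 4 h earlier at 1,000 per well. Luciferase activity after 44 h culture reported infection; substrate was incubated 15 min at room temperature before reading.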
Marburg entry inh: qHTS for inhibitors of binding or entry into cells for Marburg Virus; Marburg virus pseudotyped entry inhibition, cell reporter; Potency, µM (top dose mostly 37.8 µM), for the others: at the highest dose activity change, negative = inhibition, usual class: inhibitors; hit rate 1.8% among 300,000; AID 540276, 2011; calls by dose curve; tested in HEK293 cells; also: potency is read from the fitted curve at half-maximal effect; % is scaled to controls: 0 for no effect and ±100 for the full control effect
Shiga inhibitor: A qHTS for Small Molecule Inhibitors of Shiga Toxin; hit rate 9.2% among 290,000; inhibition, % at 38.7 µM; Vero cells, Shiga toxin protein synthesis inhibition reporter; in the data active = inhibition mostly above about 28%, no sharp cut-off; inactive = mostly below about 43%; also: 0% is about no effect
FMDV antiviral: High Throughput Screening for Foot and Mouth Disease Virus Antivirals | FMDV antiviral cell-based qHTS | hit rate 1.2% among 410,000 | AID 1159524, 2015 | Potency, µM (titrated, usually from 57.9 µM), without a hit: at the highest dose activity change, negative = inhibition, most hits filed as inhibitors; calls by dose curve; tested in HEK293T cells; also: read-out not given here; potency is read from the fitted curve at half-maximal effect; % is scaled to controls: 0 for no effect and ±100 for the full control effect; nearly all actives have a fitted effect of over 45% in size
Cycloheximide cs: Cycloheximide Counterscreen for Small Molecule Inhibitors of Shiga Toxin. cell reporter, cycloheximide protein synthesis inhibition counterscreen. max response, %. hit rate 12% among 300,000; in the data active = max response mostly above about 13%, no sharp cut-off; inactive = mostly below about 14%; also: read at 38.3 µM for the half of the compounds with a filed dose; 0% is about no effect
Starred values were filed as active, the others as inactive; ? = inconclusive; . = no result given; [ ] = remark or other dose.

SMILES	Lassa entry inh	HCV inh	Marburg entry inh	Shiga inhibitor	FMDV antiviral	Cycloheximide cs
O=C(OCc1nc2ccccc2s1)c1cccs1	5%	15%	16%	92*	11%	52*
COC(=O)c1cc(-c2ccc(Cl)cc2Cl)n[nH]1	.	-12%	.	63*	42%	29*
Cc1ccc(S(=O)(=O)n2nc(-n3c(C)ccc3C)c3c(F)cccc32)c2ccccc12	-20%[46.1 µM]	8%	11µM*	20	-13%	-2
Oc1ccc(N=Nc2ccc(Br)cc2)c(O)c1	.	-15%	.	84*	48%	48*
COc1cc(=O)n(C)c2c(OCC3OC(C)(C)OC3(C)C)cccc12 (centres undefined)	.	8%	.	35	0%	9.7*
COc1ccc(C(=O)NC2CC2)cc1OC1CCN(Cc2ccc(F)cc2F)CC1	3%	.	-19%	-12	-17%	-2
CC(=O)c1c(C)nc(C)nc1NC(=O)Cc1ccccc1	-2%	9%	12%	-8	12%	-3
Cc1c(C(=O)NCCc2ccncc2)cnn1-c1nccc(-c2ccccc2C(F)(F)F)n1	.	.	.	.	-20%	.
COC(=O)c1ccc(OCC(O)CN2CCC(C)CC2)cc1 (centres undefined)	.	-5%	.	-22	-21%	-4
CC(=O)c1c(C)[nH]c(C(=O)OCC(=O)Nc2cc(C)on2)c1C	2%	?	-15%	-6	-25%	-3
CN(C)/C=C/C(=O)c1cnc(-c2ccccn2)s1	-5%	-3%	-15%[46.1 µM]	90*	63%	36*
CCOC(=O)N/N=C/c1c[nH]c2ccccc12	.	2%	.	32	10%	9
CCCCc1ccc(NC(=O)NCc2ccccn2)cc1	?	?	5%[46.1 µM]	48	8%	15*
O=C(Nc1ccc(S(=O)(=O)N2CCc3ccccc32)cc1)c1ccco1	7.3µM*	8.9µM*	-21%	-17	?	1
CSc1nnc(-c2ccccc2N=Cc2c(C)[nH]n(-c3ccc4ccccc4c3)c2=O)c(=O)[nH]1	-5%	4%	-1%[46.1 µM]	37	-2%	33*
CCOC(=O)c1ccc(NC(=O)CSc2nccn2-c2cc(C)cc(C)c2)cc1	27%[46.1 µM]	.	.	.	?	.
CC(C)CNC(=O)CN1C(=O)NC2(CCCc3ccccc32)C1=O (centres undefined)	1%[46.1 µM]	-7%	11%[46.1 µM]	2	21%	-6
CNC(=O)c1cccnc1Nc1cccc(C(F)(F)F)c1	1%	10µM*	31%	11	0%	27*
COC(=O)c1ccc(NC(=O)c2ccc(NC(=O)c3ccco3)cc2)cc1	-16%[46.1 µM]	?	?	-14	29%	-2
COc1ccc(CNC(=O)CN(C(=O)CCC(=O)Nc2ccccn2)c2ccccc2OC)cc1	-27%	7%	?	-6	-25%	16
CCOc1c([N+](=O)[O-])cc2c(C)c(C(=O)N3CCN(C)CC3)oc2c1OCC	5%[46.1 µM]	-10%	5%[46.1 µM]	-13	-2%	-5
Cc1nc(-c2cccc(NC(=O)Nc3ccc([N+](=O)[O-])cc3)c2)no1	?	.	.	.	14µM*	.
O=C(Cc1ccc(Cl)cc1)Nc1cccc(S(=O)(=O)Nc2ccccc2F)c1	?	14%	-27%	-10	-5%	2
O=[N+]([O-])c1cc(S(=O)(=O)N2CCCCCC2)ccc1Cl	?	11µM*	?	-10	-27%	0
COc1ccccc1C(C[N+](=O)[O-])c1c[nH]c2ccccc12 (centres undefined)	-16%	?	?	30	?	-2
SMILES	Lassa entry inh	HCV inh	Marburg entry inh	Shiga inhibitor	FMDV antiviral	Cycloheximide cs
CCC12CSc3nc(Cl)ccc3N1C(=O)C(=O)N2C (centres undefined)	.	-4%	.	11	7%	8
COc1cccc(NC(=O)C2CCN(c3ncccn3)CC2)c1	7%	?	23%	25*	29%	11*
COc1ccc(/C=N/NC(=O)CN2CCCc3ccccc32)c(OC)c1	17%	6%	-3%[46.1 µM]	-6	0%	1
N=c1c(S(=O)(=O)c2ccccc2)cc2c(=O)n3ccccc3nc2n1C1CCCC1	13%[46.1 µM]	?	3%[46.1 µM]	-4	6%	-1
O=C(Nc1ccc(-c2nc3ncccc3o2)cc1)c1ccc([N+](=O)[O-])o1	5%[46.1 µM]	3.5µM*	-3%[46.1 µM]	44	4%	-3
S=C(NC1CCCCC1)c1ccc2c(c1)OCO2	4%	?	?	66*	48%	22*
COc1ccc(OCCSc2nnc(C)n2-c2ccccc2)cc1	9.2µM*	1%	?	10	-16%	-2
NC1=NC(=Nc2ccc(Cl)cc2)c2ccccc21	-7%	5%	21%	27	31%	47*
CC(C)(C)OC(=O)[C@H](NC(=O)OCc1ccccc1)c1ccccc1	.	-24%	.	.	-21%	.
CCC(CC)C(=O)N=C1SC2CS(=O)(=O)CC2N1CCc1ccc(OC)c(OC)c1 (centres undefined)	-12%	23%	10%	-8	-6%	-2
Nc1ccc(N=Nc2ccccc2)c2cccnc12	.	2.5µM*	.	90*	37%	48*
Cc1c(C(=O)/C=C/c2ccccc2F)c2cc(O)ccc2n1C	.	.	.	.	36%	.
C=C(C)CSc1nnc(-c2ccc(OC)cc2)n1N	9%	-3%	15%	53*	56%	45*
COc1ccccc1/C=C/C(=O)OCC(=O)NCc1ccc2c(c1)OCO2	.	-2%	.	.	6%	.
Cn1c(=N)n(CC(=O)c2ccc(Br)cc2)c2ccccc21	10µM*	6.3µM*	?	.	-9%	.
Cc1ccc(C)c(NC(=O)CN2C(=O)NC(C)(c3ccc4c(c3)OCCO4)C2=O)c1 (centres undefined)	.	10%	.	.	-15%	.
O=C(COc1ccc(Cl)cc1)N1CCN(c2ccc([N+](=O)[O-])c(N3CCCCC3)c2)CC1	-20%	?	?	13	-25%	-2
Nc1nc(SCc2ccc(Cl)cc2Cl)n[nH]1	?	6%	?	27	-3%	21*
O=C(c1ccc2ccccc2c1)C1CCCN(C(=O)c2cnccn2)C1 (centres undefined)	.	7%	.	14	-11%	4
CC(C)Cn1c(-c2ccccc2Cl)nc2ccccc21	24%[46.1 µM]	.	9%[46.1 µM]	.	-12%	.
CCCNC(=O)c1c(C)cc(=O)oc1C	2%	7%	17%	-7	20%	-3
O=C1CC(C(F)(F)C(F)(F)C(F)(F)F)=Nc2ccccc2N1	-6%	7%	7%	-8	-17%	-1
CC1CCC/C(=N\NC(=O)c2ccncc2)C1 (centres undefined)	-2%	17%	16%	28	-14%	-1
COc1cc(/C=N/NC(=O)c2cccc3ccccc23)ccc1OCC(N)=O	-9%[46.1 µM]	-13%	?	.	16%	.
CCCn1c(N)c(C(=O)CSc2nnc(Cc3ccccc3)o2)c(=O)n(C)c1=O	?	10µM*	?	1	?	3
CCCn1nnc(NC(=O)c2ccc(OC)cc2)n1	8%	7%	1%	43	42%	37*
CC(=O)NCc1ccc(C(=O)CCl)cc1	-8%[46.1 µM]	?	18%[46.1 µM]	-9	32µM*	1
CCN(CC)c1ccc(NC(=O)CCCCC(=O)Nc2ccc(N(CC)CC)cc2)cc1	.	-19%	.	.	1%	.
